The first assay has as its system PHKG1. To be noted: concentration: 1 μM, replicates: in singlicate; n = 1.
`CCC(CC)(CC)n1cnc2c(N)ncnc21` [SKF-97620]: the “%Inh” value is reported as 0%.

`Cc1ccc(NC(=O)c2cccc(C#N)c2)cc1-c1ccc(C(=O)Nc2ccncc2)cc1` [GSK1398463]: the “%Inh” value amounted to 2%.

Turning to `CSc1nn2c(=O)cc(N3CCOCC3)nc2n1Cc1cccc(Cl)c1Cl` [GSK2347225], the “%Inh” value is 0%.

With `FC(F)(F)c1cc(Nc2nccc(-c3c(-c4ccc(Cl)cc4)nn4ncccc34)n2)ccc1Cl` [GW829351], the “%Inh” value is given as 0%.

In the case of `CC(=O)Nc1n[nH]c2ncc(-c3ccccc3)cc12` [SB-548492], the “%Inh” value is listed as 2%.

For `O=C(Nc1n[nH]c2nc(-c3ccco3)c(Br)cc12)c1ccc(CN2CCCC2)cc1.O=C(O)[C@H](O)[C@@H](O)C(=O)O` [SB-742352], the “%Inh” value was found to be 0%.

As for `O=C(NCCCN1CCCC1=O)c1cnc(NCc2cc(Cl)ccc2Cl)nc1NC1CCNCC1`, the “%Inh” value is recorded as 0%.

For the compound `Nc1nccc2scc(-c3ccc4c(c3)CCN4C(=O)Cc3cc(F)ccc3F)c12` [GSK2587663], the “%Inh” value stood at 4%.

With `CN1CCC(n2cnc(-c3ccc(F)cc3)c2-c2ccnc(NC3CCNCC3)n2)CC1` [SB-229482], the “%Inh” value is recorded as 0%.

With `Oc1ccc2ncnc(Nc3ccc(OCc4ccccc4)cc3)c2c1` [GI262866], the “%Inh” value was found to be 0%.

Take `COc1ccc(NC(=O)c2ccc(-c3cc(-c4nnc(C)o4)ccc3C)cc2)cc1` [GW595885]: the “%Inh” value came to 3%.

For `CC(C)N1CCC(n2cnc(-c3ccc(F)cc3)c2-c2ccnc(N)n2)CC1` [SB-223132], the “%Inh” value was found to be 28%.

Consider `COc1ccc(Nc2nccc(N3CCC(NC(=O)Nc4ccc5c(c4)OCO5)C3)n2)cc1` (centres unmarked) [GSK1379745], for which the “%Inh” value turned out to be 0%.

With `COC(=O)c1cccc(NC(=O)NCCNc2ccnc(Nc3ccc(F)cc3)n2)c1` [GSK1379883], the “%Inh” value worked out at 0%.

On to `COc1cc2c(Nc3cccc(NC(=O)c4ccccc4)c3)ncnc2cc1OCCCN1CCOCC1` [GSK223810], for which the “%Inh” value stood at 5%.

On to `O=C(Nc1ccccc1)Nc1ccc(Oc2ccc3nccn3n2)cc1`, for which the “%Inh” value is 0%.

Take `Nc1nc(-c2ccccn2)c(-c2ccnc3ccccc23)s1` [GW548057]: the “%Inh” value is on record as 0%.

For the compound `Cc1ccc(O)cc1Nc1cc(C(F)(F)F)nc2ccc(-c3ccncc3)cc12` [GW630823], the “%Inh” value is 14%.

For the compound `Fc1cccc(COc2ccc(Nc3ncnc4sc(-c5ccc[nH]5)cc34)cc2Cl)c1` [GW707818], the “%Inh” value turned out to be 0%.

As for `Fc1cccc(COc2ccc(Nc3ncnc4cc[nH]c34)cc2Cl)c1`, the “%Inh” value was 0%.

For the compound `Nc1nc(-c2ccc3c(N)n[nH]c3c2)cc(N2CCC[C@@H](C(=O)Nc3ccccc3)C2)n1.O=C(O)C(F)(F)F.O=C(O)C(F)(F)F` [GSK2288359], the “%Inh” value is 0%.

For `O=C(CCO)NCCn1ccc2ncnc(Nc3ccc(Oc4cccc(C(F)(F)F)c4)c(Cl)c3)c21`, the “%Inh” value was found to be 0%.

With `CNc1nccc(-c2c(-c3ccc(F)cc3)ncn2CCCN2CCOCC2)n1` [SB-222516], the “%Inh” value came to 0%.

As to `Cc1ccc(C)c(NC(=O)NCCNc2ccnc(Nc3ccc(F)cc3)n2)c1` [GSK1379878], the “%Inh” value is 0%.

For the compound `CC(C)(C)c1ccc(-n2cnc3c(N)ncnc32)cc1` [SKF-97263], the “%Inh” value is 0%.

Regarding `CS(=O)(=O)CCNCc1nc(-c2ccc3ncnc(Nc4ccc(OCc5cccc(F)c5)c(Cl)c4)c3c2)cs1.Cl` [GW583340], the “%Inh” value is 0%.

Consider `CCCc1ccc(S(=O)(=O)NC2CCN(c3ccnc(Nc4ccc(OC)cc4)n3)C2)cc1` (centres unmarked) [GSK1379737], for which the “%Inh” value came to 0%.

Consider `FC(F)(F)c1ccc(-c2nn3ncccc3c2-c2ccnc(Nc3cccc(C(F)(F)F)c3)n2)cc1` [GW828205], for which the “%Inh” value was 9%.

Regarding `Cc1cccc(-c2nc(Nc3ccc4[nH]nnc4c3)c3ccccc3n2)n1` [GW867587], the “%Inh” value stood at 0%.

As for `O=C(Nc1ccccc1F)NC1CCN(c2ccnc(Nc3ccc(F)cc3)n2)C1` (centres unmarked) [GSK1379722], the “%Inh” value stood at 13%.

Take `COc1ccc(NC(=O)Nc2ccc(C)c(-c3ccc(C(=O)Nc4ccncc4)cc3)c2)cc1` [GSK1398475]: the “%Inh” value worked out at 0%.

For the compound `Clc1ccc(-c2cc(-c3c[nH]nc3-c3ccccn3)ccn2)cc1` [GW681251], the “%Inh” value is 0%.

Consider `Clc1cc(Nc2ncnc3cc[nH]c23)ccc1OCc1ccccn1`, for which the “%Inh” value stood at 0%.

For the compound `CNc1nccc(-c2c(-c3ccc(F)cc3)ncn2C2CCN(C)CC2)n1` [SB-222903], the “%Inh” value was determined as 0%.

Regarding `c1ccc(-c2ccc3c(-c4ccnc(Nc5ccc6c(c5)OCCO6)n4)cnn3n2)cc1` [GW818941], the “%Inh” value is 0%.

As for `COc1ccc(-c2nc3n(c2-c2ccncc2)CCC3)cc1` [SKF-104493], the “%Inh” value is 0%.

The subject of another assay is PHKG2. Conditions: concentration: 1 μM, replicates: in singlicate; n = 1.
Take `CCC(CC)(CC)n1cnc2c(N)ncnc21` [SKF-97620]: the “%Inh” value is on record as 0%.

On to `Cc1ccc(NC(=O)c2cccc(C#N)c2)cc1-c1ccc(C(=O)Nc2ccncc2)cc1` [GSK1398463], for which the “%Inh” value was found to be 0%.

For the compound `CSc1nn2c(=O)cc(N3CCOCC3)nc2n1Cc1cccc(Cl)c1Cl` [GSK2347225], the “%Inh” value was determined as 0%.

For the compound `FC(F)(F)c1cc(Nc2nccc(-c3c(-c4ccc(Cl)cc4)nn4ncccc34)n2)ccc1Cl` [GW829351], the “%Inh” value is on record as 0%.

`CC(=O)Nc1n[nH]c2ncc(-c3ccccc3)cc12` [SB-548492]: the “%Inh” value turned out to be 0%.

With `O=C(Nc1n[nH]c2nc(-c3ccco3)c(Br)cc12)c1ccc(CN2CCCC2)cc1.O=C(O)[C@H](O)[C@@H](O)C(=O)O` [SB-742352], the “%Inh” value was 0%.

As for `O=C(NCCCN1CCCC1=O)c1cnc(NCc2cc(Cl)ccc2Cl)nc1NC1CCNCC1`, the “%Inh” value stood at 1%.

With `Nc1nccc2scc(-c3ccc4c(c3)CCN4C(=O)Cc3cc(F)ccc3F)c12` [GSK2587663], the “%Inh” value is on record as 0%.

For the compound `CN1CCC(n2cnc(-c3ccc(F)cc3)c2-c2ccnc(NC3CCNCC3)n2)CC1` [SB-229482], the “%Inh” value was 16%.

Consider `Oc1ccc2ncnc(Nc3ccc(OCc4ccccc4)cc3)c2c1` [GI262866], for which the “%Inh” value came to 0%.

As to `COc1ccc(NC(=O)c2ccc(-c3cc(-c4nnc(C)o4)ccc3C)cc2)cc1` [GW595885], the “%Inh” value worked out at 0%.

`CC(C)N1CCC(n2cnc(-c3ccc(F)cc3)c2-c2ccnc(N)n2)CC1` [SB-223132]: the “%Inh” value was 0%.

On to `COc1ccc(Nc2nccc(N3CCC(NC(=O)Nc4ccc5c(c4)OCO5)C3)n2)cc1` (centres unmarked) [GSK1379745], for which the “%Inh” value turned out to be 9%.

On to `COC(=O)c1cccc(NC(=O)NCCNc2ccnc(Nc3ccc(F)cc3)n2)c1` [GSK1379883], for which the “%Inh” value is given as 0%.

As to `COc1cc2c(Nc3cccc(NC(=O)c4ccccc4)c3)ncnc2cc1OCCCN1CCOCC1` [GSK223810], the “%Inh” value was 12%.

Turning to `O=C(Nc1ccccc1)Nc1ccc(Oc2ccc3nccn3n2)cc1`, the “%Inh” value worked out at 5%.

For `Nc1nc(-c2ccccn2)c(-c2ccnc3ccccc23)s1` [GW548057], the “%Inh” value was found to be 6%.

As for `Cc1ccc(O)cc1Nc1cc(C(F)(F)F)nc2ccc(-c3ccncc3)cc12` [GW630823], the “%Inh” value is on record as 5%.

Turning to `Fc1cccc(COc2ccc(Nc3ncnc4sc(-c5ccc[nH]5)cc34)cc2Cl)c1` [GW707818], the “%Inh” value amounted to 12%.

As for `Fc1cccc(COc2ccc(Nc3ncnc4cc[nH]c34)cc2Cl)c1`, the “%Inh” value amounted to 7%.

As for `Nc1nc(-c2ccc3c(N)n[nH]c3c2)cc(N2CCC[C@@H](C(=O)Nc3ccccc3)C2)n1.O=C(O)C(F)(F)F.O=C(O)C(F)(F)F` [GSK2288359], the “%Inh” value was determined as 2%.

For `O=C(CCO)NCCn1ccc2ncnc(Nc3ccc(Oc4cccc(C(F)(F)F)c4)c(Cl)c3)c21`, the “%Inh” value worked out at 3%.

Turning to `CNc1nccc(-c2c(-c3ccc(F)cc3)ncn2CCCN2CCOCC2)n1` [SB-222516], the “%Inh” value is 0%.

Take `Cc1ccc(C)c(NC(=O)NCCNc2ccnc(Nc3ccc(F)cc3)n2)c1` [GSK1379878]: the “%Inh” value is listed as 0%.

With `CC(C)(C)c1ccc(-n2cnc3c(N)ncnc32)cc1` [SKF-97263], the “%Inh” value worked out at 0%.

As for `CS(=O)(=O)CCNCc1nc(-c2ccc3ncnc(Nc4ccc(OCc5cccc(F)c5)c(Cl)c4)c3c2)cs1.Cl` [GW583340], the “%Inh” value came out at 0%.

As for `CCCc1ccc(S(=O)(=O)NC2CCN(c3ccnc(Nc4ccc(OC)cc4)n3)C2)cc1` (centres unmarked) [GSK1379737], the “%Inh” value came to 0%.

Consider `FC(F)(F)c1ccc(-c2nn3ncccc3c2-c2ccnc(Nc3cccc(C(F)(F)F)c3)n2)cc1` [GW828205], for which the “%Inh” value turned out to be 0%.

As for `Cc1cccc(-c2nc(Nc3ccc4[nH]nnc4c3)c3ccccc3n2)n1` [GW867587], the “%Inh” value stood at 0%.

In the case of `O=C(Nc1ccccc1F)NC1CCN(c2ccnc(Nc3ccc(F)cc3)n2)C1` (centres unmarked) [GSK1379722], the “%Inh” value stood at 0%.

With `COc1ccc(NC(=O)Nc2ccc(C)c(-c3ccc(C(=O)Nc4ccncc4)cc3)c2)cc1` [GSK1398475], the “%Inh” value is 0%.

In the case of `Clc1ccc(-c2cc(-c3c[nH]nc3-c3ccccn3)ccn2)cc1` [GW681251], the “%Inh” value worked out at 0%.

With `Clc1cc(Nc2ncnc3cc[nH]c23)ccc1OCc1ccccn1`, the “%Inh” value stood at 0%.

Turning to `CNc1nccc(-c2c(-c3ccc(F)cc3)ncn2C2CCN(C)CC2)n1` [SB-222903], the “%Inh” value is given as 0%.

Consider `c1ccc(-c2ccc3c(-c4ccnc(Nc5ccc6c(c5)OCCO6)n4)cnn3n2)cc1` [GW818941], for which the “%Inh” value amounted to 0%.

Values taken from publication PMC5540273 (PLoS ONE, 2017).
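Note: KINOMEscan kinase panel screen.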
